In PubChem BioAssay (NCATS):
Inconclusive results are not listed. Calls of active or inactive are those of the source. Calls come from the whole dose curve; as a rule, active = well fitted curve in the direction sought with a large enough effect; inconclusive = small, poorly fitted or top-dose-only effect, or another doubt; inactive = no such curve, though single readings can be large; an effect the other way counts as inactive or inconclusive.

Experiments:
[1] = qHTS of pediatric cancer cell lines to identify multiple opportunities for drug repurposing: Primary screen for OHS-50 cells (AID 1347103); note: nearly all actives have a fitted effect of over 40% in size
Method in brief: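 Cells (500-1,000/well) rested 5 h, then received compounds for 48 h; metabolically active cells were measured by CellTiter-Glo luminescence. Final concentrations spanned up to 46 µM (MIPE, 11-point) or 0.59 nM-46 µM (NPC, 8-point) in primary screens, 11-point in follow-ups.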

[2] = qHTS of pediatric cancer cell lines to identify multiple opportunities for drug repurposing: Primary screen for RD cells (AID 1347104); note: nearly all actives have a fitted effect of over 55% in size
Method in brief: (§1)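 Viability was measured as metabolically active cells after 48 hours of treatment, read by CellTiter-Glo luminescence. Compounds were tested at multiple final concentrations, giving concentration-response curves.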

[3] = qHTS of pediatric cancer cell lines to identify multiple opportunities for drug repurposing: Primary screen for MG 63 (6-TG R) cells (AID 1347105); note: nearly all actives have a fitted effect of over 50% in size
Method in brief: as §1

[4] = qHTS of pediatric cancer cell lines to identify multiple opportunities for drug repurposing: Primary screen for control Hh wild type fibroblast cells (AID 1347106);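 note: series mostly up to about 46 µM; a drop in luminescence marks cytotoxicity and a rise apparent proliferation; nearly all actives have a fitted effect of over 55% in size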
Method in brief: (§2)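 Viability after 48 h compound treatment at 37C, 500-1,000 cells/well, read as ATP luminescence with CellTiter-Glo. Primary screens used 11-point (MIPE, 0.78 nM-46 µM) or 8-point (NPC, 0.59 nM-46 µM) final concentrations; follow-up screens used 11-point dilutions.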

[5] = qHTS of pediatric cancer cell lines to identify multiple opportunities for drug repurposing: Primary screen for Rh30 cells (AID 1347107); note: series mostly up to about 46 µM; nearly all actives have a fitted effect of over 75% in size
Method in brief: as §2

[6] = qHTS of pediatric cancer cell lines to identify multiple opportunities for drug repurposing: Primary screen for Rh41 cells (AID 1347108);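 note: series mostly up to about 46 µM; luminescence drop marks cytotoxic hits; nearly all actives have a fitted effect of over 70% in size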
Method in brief: as §1

Measured: Potency

CC[N+]1(CC)CCC(OC(=O)C(O)(c2ccccc2)c2ccccc2)C1 (stereo not given)
inactive: all assays above

C[C@@H](N)[C@@H](O)c1ccccc1
inactive: all assays above

O=c1oc2ccccc2c(O)c1Cc1c(O)c2ccccc2oc1=O
inactive: all assays above

NC1=NC(=O)C(c2ccccc2)O1 (stereo not given)
inactive: all assays above

CNC(C)(C)Cc1ccccc1
not listed: [6]
inactive: all other assays above

COP(=S)(OC)Oc1cc(Cl)c(Cl)cc1Cl
inactive: all assays above

NCCc1ccc(O)cc1
not listed: [6]
inactive: all other assays above

COP(=S)(OC)Oc1ccc(SC)c(C)c1
not listed: [6]
inactive: all other assays above

c1ccc2c(c1)sc1ccccc12
not listed: [6]
inactive: all other assays above

C=CCC1([C@H](C)CCC)C(=O)NC(=O)NC1=O
not listed: [6]
inactive: all other assays above

CCN[C@H](C)Cc1cccc(C(F)(F)F)c1
inactive: all assays above

CCCCC/C=C\C/C=C\C/C=C\C/C=C\CCCC(=O)NCC(=O)O
inactive: all assays above

CC(C)(C)NCC(O)c1ccccc1Cl (stereo not given)
inactive: all assays above

COc1cccc([C@@]2(O)CCCC[C@@H]2CN(C)C)c1
not listed: [6]
inactive: all other assays above

COP(=S)(OC)Oc1ccc(S(=O)(=O)N(C)C)cc1
not listed: [6]
inactive: all other assays above

Nc1ccccc1C(=O)O
not listed: [6]
inactive: all other assays above

CC(=O)OCC1=C(C(=O)O)N2C(=O)[C@@H](N)[C@H]2SC1
inactive: all assays above

O=c1[nH]oc2c1CCNC2
not listed: [6]
inactive: all other assays above

C=CCN1C[C@H](C)N([C@H](c2ccc(C(=O)N(CC)CC)cc2)c2cccc(OC)c2)C[C@H]1C
not listed: [6]
inactive: all other assays above

Clc1cccc(SC2CCNCC2)n1
inactive: all assays above

C=CCC1(C(C)CC)C(=O)NC(=O)NC1=O (stereo not given)
not listed: [6]
inactive: all other assays above

CC(=O)NC1CCSC1=O (stereo not given)
inactive: all assays above

C#C[C@]1(O)CC[C@H]2[C@@H]3CCC4=CC(=O)CC[C@]4(C)[C@H]3CC[C@@]21C
inactive: all assays above

CC(C)c1c(CN(C)C(C)Cc2ccccc2)n(C)n(-c2ccccc2)c1=O (stereo not given)
not listed: [6]
inactive: all other assays above

CCN[C@@H](C)Cc1ccccc1
inactive: all assays above

CN(C)CCc1c[nH]c2cccc(OP(=O)(O)O)c12
not listed: [6]
inactive: all other assays above

COP(=S)(OC)SCN1C(=O)c2ccccc2C1=O
not listed: [6]
inactive: all other assays above

CN1C(=O)CCS(=O)(=O)C1c1ccc(Cl)cc1 (stereo not given)
inactive: all assays above

O=C1CN=C(c2ccccc2)c2cc([N+](=O)[O-])ccc2N1
inactive: all assays above

CN1C(=O)NC(=O)C(C)(C2=CCCCC2)C1=O (stereo not given)
not listed: [6]
inactive: all other assays above
